From PubChem
Most compounds without a hit are left out; they make up all but 8.9% or so of the library.
MCF10A rerep – A quantitative high throughput screen for small molecules that induce DNA re-replication in MCF 10a normal breast cells. Potency, µM (series often up to 46.1 µM), without a hit: at the highest dose activity, positive = re-replication, actives largely listed as activators. actives 2.9% (n = 350,000). MCF 10A DNA re-replication, Hoechst nuclear intensity, 48 h. AID 624296, 2012; also: potency is read from the fitted curve at half-maximal effect; % of control where 0% means no effect; nearly all actives have a fitted effect of over 50% in size
KB-3-1 cytotox – qHTS assay for MDR1-selective chemotherapeutics: Primary screen using the parental adenocarcinoma cell KB-3-1; AID 1347075, 2019; KB-3-1 viability, CellTiter-Glo ATP luminescence, 72 h; Potency, µM (titrated, usually from 46.1 µM), most hits filed as cytotoxic; actives 1.4% (n = 400,000); also: potency is read from the fitted curve at half-maximal effect; % is scaled to controls: 0 for no effect and ±100 for the full control effect; nearly all actives have a fitted effect of over 60% in size
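Multi-concentration cytotoxicity screen in KB-3-1 cells grown in DMEM lacking phenol red with 10% FBS. After 72 h at 37 °C with compound, ATP-dependent luminescence was recorded.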
D3 ag – qHTS of D3 Dopamine Receptor Agonist: qHTS; actives 0.58% (n = 410,000); D3R DiscoveRx beta-arrestin cells, luminescence, 90 min; max activation, %; D(3) dopamine receptor (Homo sapiens), P35462; in the data active = max activation above about 30%; also: 0% is about no effect
Target sequence (P35462 whole entry, looked up): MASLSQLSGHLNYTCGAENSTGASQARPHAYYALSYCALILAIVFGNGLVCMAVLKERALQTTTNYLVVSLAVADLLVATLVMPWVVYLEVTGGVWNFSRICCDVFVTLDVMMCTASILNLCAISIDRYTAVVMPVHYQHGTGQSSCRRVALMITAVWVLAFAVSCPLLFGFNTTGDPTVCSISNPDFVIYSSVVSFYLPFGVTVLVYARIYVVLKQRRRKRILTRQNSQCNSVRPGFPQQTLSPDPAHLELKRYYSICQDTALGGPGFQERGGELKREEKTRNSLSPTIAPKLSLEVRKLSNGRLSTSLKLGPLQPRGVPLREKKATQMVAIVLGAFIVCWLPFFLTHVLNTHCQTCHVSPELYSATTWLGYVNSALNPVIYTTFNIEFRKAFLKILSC
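Agonist mode: compounds and dopamine controls were applied to plated cells for 90 min at 37 degrees C after an overnight attachment at 1500 cells/well. Luminescent read-out followed 30 - 60 minutes at room temperature with DiscoveRx detection reagent.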
SW480 rereplic – A quantitative high throughput screen for small molecules that induce DNA re-replication in SW480 colon adenocarcinoma cells; actives 1.8% (n = 340,000); AID 624297, 2012; Potency, µM (series often up to 46.1 µM), inactives show top-dose re-replication activation, usual class: activators; SW480 DNA re-replication, Hoechst DNA content imaging, 48 h; also: potency is read from the fitted curve at half-maximal effect; % of control where 0% means no effect; nearly all actives have a fitted effect of over 55% in size
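Treated cells incubate 48 hr (37 C, 5% CO2), are stained 40 min with Hoechst, and nuclear fluorescence is enumerated; a rise in nuclei with high DNA signal marks re-replication.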
D3 antag – qHTS of D3 Dopamine Receptor Antagonist: qHTS. D(3) dopamine receptor (Homo sapiens), P35462. D3R cells, DiscoveRx beta-arrestin luminescence, antagonist mode; stronger effect = lower value. max response, negative = inhibition, %. actives 2.5% (n = 360,000); in the data active = max response below about -50%; inconclusive = no clear call, values can overlap the other calls; also: % is scaled to controls: 0 for no effect and ±100 for the full control effect
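Cells plated overnight at 1500 cells/well, then exposed to library compounds with dopamine controls for 90 minutes at 37 degrees C. DiscoveRx reagent added for 30–60 minutes at room temperature; luminescence read, quantitative HTS format.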
KB-V1 cytotox – qHTS assay for MDR1-selective chemotherapeutics: Primary screen using the drug-selected MDR subline cells KB-V1; KB-V1 MDR cells viability, CellTiter-Glo, 72 h; Potency, µM (highest dose often 46.1 µM), most hits filed as cytotoxic; actives 3.4% (n = 400,000); also: potency is read from the fitted curve at half-maximal effect; % is scaled to controls: 0 for no effect and ±100 for the full control effect; nearly all actives have a fitted effect of over 60% in size
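In this primary screen, KB-V1 cells overexpressing P-gp are incubated with library compounds (lowest to highest concentration) for 72 h at 37 degrees C before a luminescent ATP viability read.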
Active calls of the source: *; i = inactive; ? = inconclusive; / = not tested or not shown; ! = not confirmed by another sample. Unless noted, calls follow the shape of the dose curve; as a rule, active = well fitted curve in the direction sought with a large enough effect; inconclusive = small, poorly fitted or top-dose-only effect, or another doubt; inactive = no such curve, though single readings can be large; an effect the other way counts as inactive or inconclusive.

SMILES	MCF10A rerep	KB-3-1 cytotox	D3 ag	SW480 rereplic	D3 antag	KB-V1 cytotox
COc1ccc(O)c(C(=O)CC(=O)c2ccc(F)cc2)c1	0.0%	?	-7.5	19.1%	?	2.91µM*
COc1cc2c(NC3CCN(C(C)C)CC3)nc(N3CCCN(C)CC3)nc2cc1OCCCN(C)C	/	2.31µM*	/	/	/	i
COC(=O)C1=C(Nc2ccc(C)cc2)C=C(C)C(C(=O)OC)C1c1ccc(OC)cc1 (centres undefined)	?	i	-4.2	14.6µM*	-27.0	i
CC(C)OCCCNC(=S)N1CCC(C(=O)c2ccc(Cl)cc2)CC1	?	i	1.0	-0.2%	20.8	8.2µM*
CC(C)(CN1CCNCC1)NS(=O)(=O)c1ccc(Cl)cc1	11.6µM*	20.6µM*	-23.3	3.6%	-95.0*	i
Cc1cc(F)ccc1-c1cc(C(=O)Nc2ccccc2)[nH]n1	/	i	-12.0	/	-84.5*	i
CCc1nnc(SC(CC)C(=O)NCCOC)c2cc3occc3n12 (centres undefined)	/	i	-1.9	/	/	i
Clc1ccc(CNc2ncccn2)cc1	-8.0%	i	6.7	-6.3%	8.4	?
NC(=O)N/N=C/c1sc(N2CCCCC2)nc1-c1cccs1	23.1µM*	i	1.7	20.6µM*	-28.5	?
COc1ccc(Nc2nc(N)nc(CCl)n2)cc1	?	?	-1.6	3.26µM*	52.5	?
S=c1nc[nH]c2c1ncn2C1CCCO1 (centres undefined)	?	4.11µM*	5.9	-1.3%	-12.8	?
CCCCCCCCN1C(=O)[C@H](CC(=O)NCCCOC)C[C@@]2(C(=O)OC)CC(C)(C)CC=C12	/	i	0.9	/	-0.5	i
COc1c(O[C@@H]2O[C@H](CO)[C@@H](O)[C@H](O)[C@H]2O)cc2c(c1OC)-c1ccc(SC)c(=O)cc1C(NC(C)=O)CC2 (some centres undefined)	-26.3%	i	2.9	?	13.0	i
CCC1(c2ccc(Cl)cc2)NC(=O)N(CC(=O)NC2CCCCCC2)C1=O (centres undefined)	9.8%	i	-8.2	-3.8%	-26.6	i
O=C(CC1S/C(=N/N=C/c2ccco2)NC1=O)Nc1cccc(Cl)c1Cl (centres undefined)	0.0%	i	-3.2	0.1%	-61.4*	i
C/C(=N\NC(=O)C(C)n1nc(C)c([N+](=O)[O-])c1C)c1ccccc1O (centres undefined)	?	?	-20.6	4.61µM*	5.9	2.31µM*
CCOc1ccc(N(C)C(=O)C2CCN(S(=O)(=O)c3ccc4c(c3)CCCN4C(C)=O)CC2)cc1	/	i	7.3	/	/	?
COc1cccc(CNC(=O)COC(=O)c2nc(Cl)c(Cl)c(Cl)c2Cl)c1	7.31µM*	?	-6.3	11.6µM*	-19.8	i
Cc1cc(NC(=O)NC2(C(F)(F)F)Oc3ccc(Cl)cc3O2)no1 (centres undefined)	-1.1%	?	8.7	9.9%	16.0	18.4µM*
N/C(=N\OC(=O)CCc1ccccc1)c1ccc(Br)cc1	-0.7%	i	-9.2	-4.1%	-12.4	i
Cc1ccccc1OCC(=O)Nc1ccccc1C(=O)OCc1cc(=O)n2nc(C3CC3)sc2n1	/	i	3.7	/	/	i
Cn1c(=O)c2c(nc(NCCNC(=O)c3ccco3)n2Cc2ccccc2)n(C)c1=O	25.9µM*	i	5.1	0.3%	4.0	i
Cc1ccc(CNC(=O)c2ccc3c(O)c(S(=O)(=O)c4ccc(Cl)cc4)c(=O)[nH]c3c2)cc1	/	i	-6.4	/	/	i
CNc1nc(NCc2ccccc2)c2sccc2n1	/	i	6.0	/	7.4	i
